The record followed here is PubChem BioAssay (EPA / NIEHS).

The nature of experiment [1]: ATG_CRE_CIS: Attagene CIS-FACTORIAL HepG2 Assay for human cAMP Responsive Element (CRE) binding protein 3 (AID 2282926). The following applies: HepG2 CRE cis-reporter, Attagene multiplexed mRNA; actives raise or lower the signal. In outline: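 Liver-derived HepG2, transfected with a CRE-containing reporter panel, exposed 24 h; transcript levels sized and quantified by capillary electrophoresis of labelled amplicons; signal changes either way referenced to vehicle.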

In experiment [2] the target is CCAAT/enhancer-binding protein beta (Homo sapiens) (UniProt P17676). Put plainly: ATG_C_EBP_CIS: Attagene CIS-FACTORIAL HepG2 Assay for human CCAAT/Enhancer Binding Protein (C/EBP) beta (AID 2282927). Conditions: HepG2 Attagene cis-factorial transcription factor reporter; actives raise or lower the signal. In outline:
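Following a 24 h incubation with test chemical, transfected HepG2 cells yielded RNA whose reporter transcripts were quantified by RT-PCR and fluorescent capillary electrophoresis, with DMSO serving as baseline for bidirectional fitting.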

The target in experiment [3] is Aryl hydrocarbon receptor (Homo sapiens) (UniProt P35869). Put plainly: ATG_Ahr_CIS: Attagene CIS-FACTORIAL HepG2 Assay for human Aryl Hydrocarbon Receptor (Ahr) (AID 2282930). Conditions: HepG2 AhR cis-factorial reporter transcription; actives raise or lower the signal. Put shortly: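 Values derive from bidirectional fitting against DMSO negative control. Underlying signal: cis-element reporter mRNA in transiently transfected HepG2, harvested 24 h post-dose and measured by RT-PCR plus capillary electrophoresis.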
Sequence of Aryl hydrocarbon receptor (Homo sapiens) (P35869 whole entry, looked up): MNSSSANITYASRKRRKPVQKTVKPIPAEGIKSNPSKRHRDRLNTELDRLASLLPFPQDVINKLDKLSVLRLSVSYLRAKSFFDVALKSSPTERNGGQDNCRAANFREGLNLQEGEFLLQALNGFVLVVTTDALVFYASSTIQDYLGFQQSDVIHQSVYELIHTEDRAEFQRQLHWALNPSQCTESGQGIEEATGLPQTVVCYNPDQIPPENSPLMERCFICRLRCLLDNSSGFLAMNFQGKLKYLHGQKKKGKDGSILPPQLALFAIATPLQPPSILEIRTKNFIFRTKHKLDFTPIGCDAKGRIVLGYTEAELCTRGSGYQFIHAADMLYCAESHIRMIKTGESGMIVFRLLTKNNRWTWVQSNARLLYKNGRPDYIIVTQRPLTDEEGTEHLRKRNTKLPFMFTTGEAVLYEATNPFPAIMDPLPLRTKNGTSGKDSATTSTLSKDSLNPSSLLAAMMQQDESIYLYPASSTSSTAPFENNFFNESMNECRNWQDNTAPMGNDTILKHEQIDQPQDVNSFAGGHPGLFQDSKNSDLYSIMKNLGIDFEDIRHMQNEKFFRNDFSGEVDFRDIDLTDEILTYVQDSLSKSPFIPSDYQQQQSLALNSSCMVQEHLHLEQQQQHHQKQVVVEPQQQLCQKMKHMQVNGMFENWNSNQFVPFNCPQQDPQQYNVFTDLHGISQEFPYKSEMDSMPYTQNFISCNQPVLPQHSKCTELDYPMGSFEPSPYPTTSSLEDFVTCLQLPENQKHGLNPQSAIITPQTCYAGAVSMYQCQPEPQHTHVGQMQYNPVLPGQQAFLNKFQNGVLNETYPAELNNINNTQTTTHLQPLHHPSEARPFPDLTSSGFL

Experiment [4] in a line: ATG_AP_1_CIS: Attagene CIS-FACTORIAL HepG2 Assay for human Activator Protein 1 (AP-1) (AID 2282931). The following applies: HepG2 Attagene cis-factorial AP-1 reporter mRNA; actives raise or lower the signal. In outline:
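After 24 h incubation with test chemical, RNA from transfected HepG2 cells was reverse-transcribed, amplified, fluorescently labelled and digested before capillary electrophoresis. Reporters were driven by cis-regulatory promoters; activity fitted bidirectionally versus DMSO.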

Experiment [5] can be described thus: ATG_BRE_CIS: Attagene CIS-FACTORIAL HepG2 Assay for human Bone Morphogenetic Protein (BMP) Response Element (BRE) (AID 2282933). The following applies: HepG2 BMP response element reporter, Attagene transcription factor profiling; actives raise or lower the signal. Put shortly: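 HepG2 cells transiently transfected with CIS reporter units (endogenous TF activity, BMP response element), dosed 24 h. Reporter mRNA quantified by RT-PCR, fluorescent labelling and capillary electrophoresis; bidirectional fit vs DMSO baseline.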

A short description of experiment [6]: ATG_M_19_CIS: Attagene CIS-FACTORIAL HepG2 Assay for M19 Transcription Factor (Internal Marker) (AID 2282939). Conditions: HepG2 Attagene CIS-FACTORIAL M19 internal marker reporter; actives raise or lower the signal. In outline:
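HepG2 cells transiently transfected with cis-regulated multiplexed reporter units, dosed 24 h. Reporter mRNA quantified by RT-PCR and capillary electrophoresis; internal background marker fitted bidirectionally versus DMSO.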

Experiment [7] is described as follows: ATG_GLI_CIS: Attagene CIS-FACTORIAL HepG2 Assay for human Zinc Finger Protein GLI1 (AID 2282945). The following applies: HepG2, Attagene cis-factorial reporter mRNA, GLI element; actives raise or lower the signal. Put shortly:
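HepG2 cells transiently transfected with cis-promoter multiplexed reporter units report endogenous transcription factor activity. After 24 h chemical exposure, reporter mRNA was quantified by RT-PCR, 6-FAM labelling, HpaI digestion and capillary electrophoresis, with bidirectional fitting against DMSO.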

Experiment [8] addresses Hypoxia-inducible factor 1-alpha (Homo sapiens) (UniProt Q16665). Briefly: ATG_HIF1a_CIS: Attagene CIS-FACTORIAL HepG2 Assay for human Hypoxia Inducible Factor 1 (HIF1A) (AID 2282951). Conditions: HepG2 Attagene cis-factorial HIF1a reporter transcription; actives raise or lower the signal. In outline:
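Endogenous-TF cis reporter readout, human HepG2 cells, 24 h incubation; mRNA detected via RT-PCR and capillary electrophoresis fluorescence; DMSO-normalised bidirectional fitting.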

Experiment [9] concerns the target Hepatocyte nuclear factor 6 (Homo sapiens) (UniProt Q9UBC0). Briefly: ATG_HNF6_CIS: Attagene CIS-FACTORIAL HepG2 Assay for human Hepatocyte Nuclear Factor 6 (HNF6) (AID 2282952). The following applies: HepG2 Attagene cis-factorial HNF6 reporter transcription; actives raise or lower the signal. Put shortly:
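Twenty-four-hour chemical treatment of reporter-transfected HepG2 cells precedes RNA isolation, DNase-treated reverse transcription and PCR of reporter sequences. Labelled fragments are sized by capillary electrophoresis and fitted bidirectionally versus DMSO.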

Experiment [10] has as its target Heat shock factor protein 1 (Homo sapiens) (UniProt Q00613). Briefly: ATG_HSE_CIS: Attagene CIS-FACTORIAL HepG2 Assay for human Heat Shock Transcription Factor 1 (HSE) (AID 2282953). The following applies: HepG2 HSE cis-reporter, Attagene RNA transcription; actives raise or lower the signal. In outline:
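HepG2 cells transfected with cis-promoter reporter units sensing endogenous transcription factor activity; reporter mRNA quantified 24 h post-dose by RT-PCR and capillary electrophoresis of 6-FAM-labelled products. Bidirectional fitting against DMSO.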

Experiment [11] in a line: ATG_TA_CIS: Attagene CIS-FACTORIAL HepG2 Assay for human TA Basal Promoter (AID 2282964). The following applies: HepG2 Attagene CIS-factorial TA basal promoter reporter; actives raise or lower the signal. In outline: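 HepG2 cells transiently transfected with multiple reporter units under cis promoter elements, reporting endogenous transcription factor activity; this endpoint tracks the TA basal promoter as background control. Reporter mRNA after 24 h dosing measured by RT-PCR/capillary electrophoresis; bidirectional fits versus DMSO.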

Experiment [12] is described as follows: ATG_VDRE_CIS: Attagene CIS-FACTORIAL HepG2 Assay for human Vitamin D Receptor Element (VDRE) (AID 2282968). The following applies: HepG2 VDRE cis-reporter transcription, actives raise or lower the signal. Put shortly: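 Steps: transfect HepG2 with multiple reporter transcription units; dose chemicals 24 h; isolate RNA; RT-PCR; label with 6-FAM primer extension; HpaI digest; capillary electrophoresis. Curves fitted both directions against DMSO.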

The target of experiment [13] is X-box-binding protein 1 (Homo sapiens) (UniProt P17861). Put plainly: ATG_Xbp1_CIS: Attagene CIS-FACTORIAL HepG2 Assay for human X-box Binding Protein 1 (XBP1) (AID 2282972). The following applies: HepG2 XBP1 cis-element reporter, Attagene multiplex; actives raise or lower the signal. In outline:
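Changes in reporter transcript abundance, read by RT-PCR and capillary electrophoresis, reflect endogenous transcription factor activity. Transfected HepG2 cells received compound for 24 hours; DMSO defined baseline for bidirectional analysis.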

Experiment [14] has as its target Myc proto-oncogene protein (Homo sapiens) (UniProt P01106). Briefly: ATG_Myc_CIS: Attagene CIS-FACTORIAL HepG2 Assay for human Myelocytomatosis (Myc) Proto-Oncogene Transcription Factor (AID 2282990). The following applies: HepG2, Attagene cis-reporter transcription factor activity; actives raise or lower the signal. Put shortly:
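Multiplexed cis-reporter transcription in HepG2 cells after 24 h chemical treatment. Reporter mRNA measured by RT-PCR and capillary electrophoresis fluorescence; activity fitted bidirectionally against DMSO control.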

Experiment [15] is described as follows: ATG_NRF2_ARE_CIS: Attagene CIS-FACTORIAL HepG2 Assay for human Nuclear Factor Erythroid 2 Related Factor 2 (NFR2) response to Antioxidant Response Elements (ARE) (AID 2282992). Conditions: HepG2 Attagene ARE/NRF2 reporter, transcription factor activity; actives raise or lower the signal. Put shortly:
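Using transiently transfected HepG2 cells exposed for 24 h, reporter mRNA levels were determined by RT-PCR with fluorescent primer extension and capillary electrophoresis, analysed for gain or loss of signal against DMSO.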

Experiment [16] in a line: ATG_Oct_MLP_CIS: Attagene CIS-FACTORIAL HepG2 Assay for human Octamer-Binding Transcription Factor (Oct) (AID 2282993). The following applies: HepG2 Attagene cis-factorial Oct reporter, mRNA; actives raise or lower the signal. In outline:
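HepG2 cells transiently transfected with cis-element-driven reporter transcription units (endogenous TF activity); 24 h compound exposure. Reporter mRNA quantified by RT-PCR, 6-FAM labelling, HpaI digestion and capillary electrophoresis; bidirectional fit versus DMSO baseline.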

Experiment [17] addresses Cellular tumor antigen p53 (Homo sapiens) (UniProt P04637). Briefly: ATG_p53_CIS: Attagene CIS-FACTORIAL HepG2 Assay for human p53 Transcription Factor (AID 2282994). The following applies: HepG2 p53 cis-element reporter, Attagene mRNA; actives raise or lower the signal. In outline:
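In HepG2 cells, reporter transcription units under cis-regulatory promoters were transiently introduced. Following 24 h treatment, RNA was processed to labelled, digested cDNA fragments read by capillary electrophoresis; fitting was bidirectional versus DMSO.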

Experiment [18] can be described thus: ATG_E_Box_CIS: Attagene CIS-FACTORIAL HepG2 Assay for human Enhancer Box (E-box) (AID 2282936). The following applies: HepG2 E-box cis-reporter transcription, actives raise or lower the signal. Put shortly:
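Endogenous transcription factor activity was sensed in human HepG2 liver cells through transfected cis-promoter reporter units. After 24 h of dosing, total RNA was reverse-transcribed and reporter cDNA resolved by capillary electrophoresis.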

Experiment [19] in a line: ATG_M_06_CIS: Attagene CIS-FACTORIAL HepG2 Assay for M06 Transcription Factor (Internal Marker) (AID 2282950). The following applies: HepG2 Attagene CIS-FACTORIAL M06 internal marker reporter; actives raise or lower the signal. Put shortly:
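Internal background marker within multiplexed cis-reporter HepG2 system. Cells transiently transfected, dosed 24 h; reporter mRNA measured by RT-PCR, HpaI digestion and capillary electrophoresis. Bidirectional fit relative to DMSO.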

Experiment [20] concerns the target Nuclear respiratory factor 1 (Homo sapiens) (UniProt Q16656). Briefly: ATG_NRF1_CIS: Attagene CIS-FACTORIAL HepG2 Assay for human Nuclear Respiratory Factor 1 (NRF1) Orphan Gene (AID 2282987). Conditions: HepG2 NRF1 cis-element reporter, Attagene multiplex; actives raise or lower the signal. Put shortly: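 Endogenous factor activity was captured via cis-element-driven reporter transcripts in HepG2 cells. Following 24 h chemical treatment, transcripts were quantified by RT-PCR and capillary electrophoresis.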

Molecules are shown by their SMILES. Activity calls are given as the source filed them. How the source made its calls: active means hit-call score of the fitted dose curve at least 0.9, where 1 is the maximum; inactive means score below 0.9.

Sequence of Nuclear respiratory factor 1 (Homo sapiens) (Q16656 whole entry, looked up): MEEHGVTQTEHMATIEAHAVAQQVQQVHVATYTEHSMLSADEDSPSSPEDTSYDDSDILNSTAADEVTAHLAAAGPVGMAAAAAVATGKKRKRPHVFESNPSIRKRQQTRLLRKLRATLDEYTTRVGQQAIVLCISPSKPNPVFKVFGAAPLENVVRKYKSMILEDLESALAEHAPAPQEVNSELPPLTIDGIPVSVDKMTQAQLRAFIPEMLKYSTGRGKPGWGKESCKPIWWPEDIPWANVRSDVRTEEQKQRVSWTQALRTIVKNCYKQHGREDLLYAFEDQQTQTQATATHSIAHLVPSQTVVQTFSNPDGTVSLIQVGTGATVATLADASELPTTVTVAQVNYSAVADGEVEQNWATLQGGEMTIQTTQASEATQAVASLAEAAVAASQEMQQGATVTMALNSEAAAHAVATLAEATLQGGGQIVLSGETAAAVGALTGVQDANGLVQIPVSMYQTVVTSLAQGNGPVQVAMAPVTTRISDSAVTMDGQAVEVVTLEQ
Sequence of Cellular tumor antigen p53 (Homo sapiens) (P04637 whole entry, looked up, the tested form may be a part): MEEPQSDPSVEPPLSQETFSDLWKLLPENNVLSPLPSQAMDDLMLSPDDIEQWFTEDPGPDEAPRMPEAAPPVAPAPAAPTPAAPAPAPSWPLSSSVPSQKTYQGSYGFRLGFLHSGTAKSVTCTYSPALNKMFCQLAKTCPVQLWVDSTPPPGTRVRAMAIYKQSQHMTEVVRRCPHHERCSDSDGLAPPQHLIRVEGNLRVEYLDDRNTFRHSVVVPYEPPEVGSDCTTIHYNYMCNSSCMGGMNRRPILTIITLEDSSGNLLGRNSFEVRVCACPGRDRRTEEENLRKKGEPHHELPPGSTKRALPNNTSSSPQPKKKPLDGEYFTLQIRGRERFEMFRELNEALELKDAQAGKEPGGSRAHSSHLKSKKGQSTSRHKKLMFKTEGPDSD
Sequence of Heat shock factor protein 1 (Homo sapiens) (Q00613 whole entry, looked up): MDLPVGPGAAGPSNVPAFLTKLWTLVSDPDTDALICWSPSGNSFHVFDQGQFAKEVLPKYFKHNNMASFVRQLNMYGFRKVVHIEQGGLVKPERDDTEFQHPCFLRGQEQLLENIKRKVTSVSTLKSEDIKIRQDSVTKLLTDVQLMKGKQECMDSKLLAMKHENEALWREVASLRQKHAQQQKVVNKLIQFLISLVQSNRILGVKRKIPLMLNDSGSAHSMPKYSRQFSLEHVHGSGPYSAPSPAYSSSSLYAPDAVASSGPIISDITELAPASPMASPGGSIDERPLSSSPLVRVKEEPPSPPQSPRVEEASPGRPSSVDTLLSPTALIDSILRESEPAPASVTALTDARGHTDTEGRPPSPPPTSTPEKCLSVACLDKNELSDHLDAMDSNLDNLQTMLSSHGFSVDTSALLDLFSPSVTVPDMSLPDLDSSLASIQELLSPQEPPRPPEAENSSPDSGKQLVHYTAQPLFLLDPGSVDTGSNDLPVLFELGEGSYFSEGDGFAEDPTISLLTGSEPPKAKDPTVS
Sequence of Hypoxia-inducible factor 1-alpha (Homo sapiens) (Q16665 whole entry, looked up): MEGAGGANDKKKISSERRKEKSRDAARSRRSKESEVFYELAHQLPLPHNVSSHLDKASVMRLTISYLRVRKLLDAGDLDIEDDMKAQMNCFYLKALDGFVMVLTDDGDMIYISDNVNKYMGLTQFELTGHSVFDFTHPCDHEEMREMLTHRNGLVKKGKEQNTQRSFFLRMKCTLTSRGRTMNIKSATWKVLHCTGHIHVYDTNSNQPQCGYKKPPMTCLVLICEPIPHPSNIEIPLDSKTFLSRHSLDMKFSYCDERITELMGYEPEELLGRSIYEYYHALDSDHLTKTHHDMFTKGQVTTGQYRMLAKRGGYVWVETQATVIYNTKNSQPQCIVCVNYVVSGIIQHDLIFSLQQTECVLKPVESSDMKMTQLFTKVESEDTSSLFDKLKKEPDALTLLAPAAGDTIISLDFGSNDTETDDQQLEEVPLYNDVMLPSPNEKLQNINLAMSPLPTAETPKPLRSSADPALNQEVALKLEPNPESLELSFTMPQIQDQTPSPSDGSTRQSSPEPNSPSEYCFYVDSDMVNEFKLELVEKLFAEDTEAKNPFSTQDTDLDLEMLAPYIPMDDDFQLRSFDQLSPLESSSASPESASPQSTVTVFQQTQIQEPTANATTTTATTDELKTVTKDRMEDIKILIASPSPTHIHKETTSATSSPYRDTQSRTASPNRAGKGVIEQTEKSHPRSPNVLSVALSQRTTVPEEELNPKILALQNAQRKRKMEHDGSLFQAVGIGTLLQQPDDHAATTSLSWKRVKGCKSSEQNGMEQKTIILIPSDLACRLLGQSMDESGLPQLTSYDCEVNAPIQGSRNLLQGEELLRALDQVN
Sequence of Hepatocyte nuclear factor 6 (Homo sapiens) (Q9UBC0 whole entry, looked up, the tested form may be a part): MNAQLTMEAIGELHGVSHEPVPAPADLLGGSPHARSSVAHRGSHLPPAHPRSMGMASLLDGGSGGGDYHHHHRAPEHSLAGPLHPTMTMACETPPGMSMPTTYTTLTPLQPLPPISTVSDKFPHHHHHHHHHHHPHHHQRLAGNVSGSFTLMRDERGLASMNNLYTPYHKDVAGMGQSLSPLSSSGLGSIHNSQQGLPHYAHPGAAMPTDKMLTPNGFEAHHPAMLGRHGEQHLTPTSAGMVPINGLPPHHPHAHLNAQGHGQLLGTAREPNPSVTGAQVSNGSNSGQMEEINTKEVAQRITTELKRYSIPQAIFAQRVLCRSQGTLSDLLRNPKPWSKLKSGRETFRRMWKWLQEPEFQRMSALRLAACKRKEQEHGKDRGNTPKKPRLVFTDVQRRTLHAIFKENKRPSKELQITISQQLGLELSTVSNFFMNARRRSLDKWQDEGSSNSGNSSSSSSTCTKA
Sequence of Myc proto-oncogene protein (Homo sapiens) (P01106 whole entry, looked up): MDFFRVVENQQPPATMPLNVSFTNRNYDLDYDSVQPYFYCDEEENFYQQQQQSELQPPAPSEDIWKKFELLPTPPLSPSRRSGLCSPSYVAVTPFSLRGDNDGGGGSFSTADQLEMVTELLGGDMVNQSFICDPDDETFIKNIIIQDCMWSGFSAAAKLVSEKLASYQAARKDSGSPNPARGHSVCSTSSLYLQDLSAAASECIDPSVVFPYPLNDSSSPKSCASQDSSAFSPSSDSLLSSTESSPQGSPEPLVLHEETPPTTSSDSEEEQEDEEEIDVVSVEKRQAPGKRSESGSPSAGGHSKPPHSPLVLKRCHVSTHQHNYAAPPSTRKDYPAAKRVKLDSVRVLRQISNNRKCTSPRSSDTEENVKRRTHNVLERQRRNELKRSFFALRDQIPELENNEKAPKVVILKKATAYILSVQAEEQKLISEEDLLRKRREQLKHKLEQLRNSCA
Sequence of CCAAT/enhancer-binding protein beta (Homo sapiens) (P17676 whole entry, looked up): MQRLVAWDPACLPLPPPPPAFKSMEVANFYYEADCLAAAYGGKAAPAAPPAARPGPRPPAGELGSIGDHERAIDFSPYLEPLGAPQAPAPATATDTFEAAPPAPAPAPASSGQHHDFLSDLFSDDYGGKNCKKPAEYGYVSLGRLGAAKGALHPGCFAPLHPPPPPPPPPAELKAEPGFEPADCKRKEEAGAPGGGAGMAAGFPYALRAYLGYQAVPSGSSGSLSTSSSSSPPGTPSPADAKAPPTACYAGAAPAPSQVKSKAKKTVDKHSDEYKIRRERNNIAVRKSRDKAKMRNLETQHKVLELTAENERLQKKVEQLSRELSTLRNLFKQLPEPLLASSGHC
Sequence of X-box-binding protein 1 (Homo sapiens) (P17861 whole entry, looked up): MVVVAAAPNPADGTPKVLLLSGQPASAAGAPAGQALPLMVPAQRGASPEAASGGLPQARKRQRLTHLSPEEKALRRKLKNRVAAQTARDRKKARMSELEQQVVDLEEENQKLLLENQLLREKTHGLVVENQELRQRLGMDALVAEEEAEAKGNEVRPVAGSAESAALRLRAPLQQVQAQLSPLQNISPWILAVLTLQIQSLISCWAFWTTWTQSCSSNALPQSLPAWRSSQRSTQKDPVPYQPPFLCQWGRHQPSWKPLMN

As to `O=C(O)COc1ccccc1`, the outcome in [1], in [2], in [3], in [4], in experiment [5] and in [6] was inactive. For the same compound, the result in experiment [7], in experiment [8], in experiment [9], in [10], in experiment [11] and in experiment [12] was inactive. Moreover, the compound was called inactive in [13], in experiment [14], in experiment [15], in [16] and in experiment [17].

For the compound `O=C(NC(=O)c1c(F)cccc1F)Nc1ccc(Oc2ccc(C(F)(F)F)cc2Cl)cc1F`, the call in experiment [1], in [2], in experiment [4], in experiment [5], in [18] and in experiment [6] was inactive. Further, the compound was called inactive in experiment [7], in experiment [19], in [8], in [9], in [10] and in [11]. Further, the outcome in [12], in experiment [13], in experiment [20], in [14], in [16] and in experiment [17] was inactive. Also, the results for the AC50 in experiment [3] and in experiment [15] were 8.23 µM (active) and 34.5 µM (active), respectively.

For the compound `C[N+](=O)[O-]`, the call in [1], in [2], in experiment [3], in experiment [4], in experiment [5] and in [18] was inactive. In addition, the result in experiment [7], in [19], in [8], in experiment [9], in experiment [10] and in experiment [11] was inactive. In addition, the compound was classed as inactive in [12], in experiment [13], in experiment [20], in experiment [14], in experiment [15] and in [16]. In experiment [17], the compound was called inactive.

Regarding `CN(C)C(=O)C(c1ccccc1)c1ccccc1`, the compound was called inactive in experiment [1], in [2], in experiment [3], in experiment [4], in [5] and in experiment [18]. The call in [6], in [7], in experiment [19], in experiment [8], in experiment [9] and in experiment [10] was inactive. The outcome in experiment [11], in experiment [12], in experiment [13], in [20], in experiment [14] and in [15] was inactive. In addition, the compound was called inactive in experiment [16] and in experiment [17].
